According to publication PMC4336329 (PLoS ONE, 2015):
Screen size: about 310,000 compounds; about 2,200 (0.71%) showed an effect of 50% or more. Effects have a minus sign here. The sample as a whole holds a higher share of strong results than the screen did.

Biological target: human ether-à-go-go-related gene (hERG) potassium channel (human, UniProt Q12809)
Experiment: primary screen, population patch clamp on CHO cells stably expressing hERG; higher = less effect of the substance

Chain of human ether-à-go-go-related gene (hERG) potassium channel (Q12809 whole entry, looked up): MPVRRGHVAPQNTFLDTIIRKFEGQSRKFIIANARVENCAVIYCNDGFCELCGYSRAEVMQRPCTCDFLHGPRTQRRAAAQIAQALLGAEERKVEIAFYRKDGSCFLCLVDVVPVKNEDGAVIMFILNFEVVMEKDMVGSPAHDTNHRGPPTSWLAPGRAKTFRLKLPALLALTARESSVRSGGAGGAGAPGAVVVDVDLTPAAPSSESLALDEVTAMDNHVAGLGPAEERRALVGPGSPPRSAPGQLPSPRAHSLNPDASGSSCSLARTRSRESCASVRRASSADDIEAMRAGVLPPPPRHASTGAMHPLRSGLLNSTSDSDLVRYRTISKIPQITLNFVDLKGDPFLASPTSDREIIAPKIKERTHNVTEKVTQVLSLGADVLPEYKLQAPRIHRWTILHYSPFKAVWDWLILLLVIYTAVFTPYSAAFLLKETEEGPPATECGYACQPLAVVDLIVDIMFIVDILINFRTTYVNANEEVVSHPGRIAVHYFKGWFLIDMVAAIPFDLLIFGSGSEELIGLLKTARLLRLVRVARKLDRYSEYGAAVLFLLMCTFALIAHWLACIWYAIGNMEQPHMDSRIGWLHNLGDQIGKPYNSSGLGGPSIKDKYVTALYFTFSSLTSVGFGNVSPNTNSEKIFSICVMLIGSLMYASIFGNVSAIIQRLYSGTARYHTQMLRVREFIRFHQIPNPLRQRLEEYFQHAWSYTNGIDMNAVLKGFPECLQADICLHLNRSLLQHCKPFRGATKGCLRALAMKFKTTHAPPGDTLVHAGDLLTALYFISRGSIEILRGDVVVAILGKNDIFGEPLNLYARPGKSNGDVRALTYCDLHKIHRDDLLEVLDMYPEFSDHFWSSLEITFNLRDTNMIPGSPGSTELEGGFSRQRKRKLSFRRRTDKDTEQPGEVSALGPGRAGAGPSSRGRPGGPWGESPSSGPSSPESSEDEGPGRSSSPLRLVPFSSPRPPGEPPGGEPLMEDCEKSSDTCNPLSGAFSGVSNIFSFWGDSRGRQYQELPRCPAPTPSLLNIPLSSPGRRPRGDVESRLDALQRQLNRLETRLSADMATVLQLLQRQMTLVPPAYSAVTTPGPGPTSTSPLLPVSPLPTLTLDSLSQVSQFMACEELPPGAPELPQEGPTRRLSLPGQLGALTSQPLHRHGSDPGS

SMILES	hERG current change (%, negative = inhibition) at 1uM [%]
CC(=O)NS(=O)(=O)c1ccc(NC(=O)CC(C)c2ccccc2)cc1 (centres unmarked)	2.97
Nc1nc(SCC(=O)c2ccc([N+](=O)[O-])cc2)n[nH]1	1.72
Cc1c(NC(=O)c2cc(-n3cnnc3)ccc2Cl)cccc1-c1nc2ccccc2s1	-9.7
Brc1ccc(CSc2ccc3nnc(-c4ccccn4)n3n2)cc1	-12.7
Cc1cc(N2CCC(C)CC2)nc2ccc(N3C(=O)CCC3=O)cc12	9.64
O=C(c1cc(F)ccc1F)N1CCC(N2CCC(C(=O)N3CCCC3)CC2)CC1	16.9
CCNC(=O)c1ccc(CSc2nc3ccccc3s2)cc1	11.4
Cc1ccc(CN2CC(C(=O)Nc3ccc(F)c([N+](=O)[O-])c3)CC2=O)cc1 (centres unmarked)	-1.97
O=C1C2CCCCN2C(=O)N1CCCCN1CCN(c2ccc([N+](=O)[O-])cc2)CC1 (centres unmarked)	-80.7
CCOc1ccc(N2C(=O)c3cccnc3C2Nc2ccc(OC)cc2)cc1 (centres unmarked)	1.01
O=C(/C=C/c1c(Cl)cccc1Cl)N1CCN(c2ncccn2)CC1	-53
COc1ccc(C(OCC(O)CNCCc2ccc(S(N)(=O)=O)cc2)c2ccc(OC)cc2)cc1 (centres unmarked)	-1.33
N#Cc1cccc(Nc2c3c(nc4ccccc24)CCCC3)c1	-60.5
CCOC(=O)Cn1c2c(c(=N)c3c1CCC3)CCC2.Cl	10.2
O=C(CSC1=NS(=O)(=O)c2cc(F)ccc2N1)Nc1cccc(F)c1	2.39
CCOC(=O)c1ccc(S(=O)(=O)N2CCN(CC(O)COc3cccc(C(C)=O)c3)CC2)cc1.O=C(O)C(=O)O (centres unmarked)	10
COc1ccc(SC[C@H](CC(C)C)N2CCN(CCc3ccccc3)CCC2=O)cc1	-51.6
CCN1CCN(c2ccc(NC(=O)c3ccc4c(c3)OCO4)cc2)CC1	-16.7
CCOc1ccc(NC(=O)CN(C)C(=O)CSCc2ccc(C)cc2)cc1OCC	-1.27
Cc1ccc(S(=O)(=O)N2CCCC(C(=O)NNCC(=O)Nc3cc(F)ccc3F)C2)cc1 (centres unmarked)	-0.56
COc1cccc(N2CCc3c(C)nc4ccc(Cl)cc4c32)c1	-48.5
CN1CCN(CCOCCOc2ccc(Br)cc2Cl)CC1.O=C(O)C(=O)O	10.1
CC1CCC(C(C)C)C(OC(=O)C[n+]2cc(-c3ccc(Cl)cc3)n3c2CCCCC3)C1.[Cl-] (centres unmarked)	-19.9
Cc1c(C(=O)N(C)Cc2ccccc2)oc2ccc(S(=O)(=O)N3CCCC3)cc12	-0.449
CCC(=O)c1ccc(OCC(O)CN2CCN(C(c3ccccc3)c3ccccc3)CC2)cc1 (centres unmarked)	-51.4

SMILES	hERG current change (%, negative = inhibition) at 1uM [%]
CCOc1ccc(OCCCC(=O)ON=C(N)c2ccccc2C)cc1	2.24
CCCn1c(C)cc(/C=C(\C#N)C(=O)OCC(=O)N(C)c2c(N)n(Cc3ccccc3)c(=O)[nH]c2=O)c1C	11
CC(=O)c1ccc(NC(=O)CN2CCC(C(=O)c3ccc(F)cc3)CC2)cc1	6.3
CC(=O)NC(C(=O)N1CCC(c2nc3ccccc3s2)CC1)C(C)C (centres unmarked)	8.96
Cc1cccn2c(=O)c3cc(C(=O)NCC4CCCO4)c(=N)n(CCc4ccccc4)c3nc12 (centres unmarked)	-84.4
O=C(C1=C(O)C(=O)N(CCCN2CCOCC2)C1c1ccc(Cl)cc1)c1cc2ccccc2o1 (centres unmarked)	15.8
COc1cc(-c2nc3ccccn3c2NCC2CCCO2)ccc1O (centres unmarked)	2.7
CCOc1ccccc1NC(=O)N1CCC(C(=O)c2ccc(F)cc2)CC1	9.5
CCCN(CCC)CCCOC(=O)c1ccc(Cl)cc1Cl.Cl	-56.8
Cc1cccc2sc(N(CCCN(C)C)C(=O)c3ccco3)nc12.Cl	-54.8
CCOC(=O)N1CCC(N2CCCC(C(=O)c3cccc(OC(C)C)c3)C2)CC1 (centres unmarked)	-61.3
CCOC(=O)c1cc(-c2ccc(Cl)cc2)nc2c1c(C)nn2CCC#N	10.9
Cc1cc(C)c(C)c(C(=O)c2ccccc2C(=O)O)c1C	6.64
CC(C)c1ccc(CNc2ccc([N+](=O)[O-])cn2)cc1	9.11
CCCCCCS(=O)[C@H]1CS(=O)(=O)C[C@@H]1S(=O)CCCCCC (some centres unmarked)	-25.8
O=C(CSc1nnc(COc2ccccc2)o1)NC1CC2CCC1C2 (centres unmarked)	14.8
CCn1c(SCC(=O)Nc2cc(NC(C)=O)ccc2OC)nnc1-c1cccnc1	7.42
COc1ccc(C(=O)NCCN2CCN(C(=O)c3ccc(OC)cc3)CC2)cc1	-22.1
CCOC(=O)C1(Cc2cccc(OC)c2)CCN(Cc2cnc(N)nc2)CC1	5.79
O=C(NCC1CCN(C(=O)c2ccc([N+](=O)[O-])cc2)CC1)c1ccc([N+](=O)[O-])cc1	-74.6
Cl.Oc1ccc(CCNc2c3ccccc3nc3ccccc23)cc1O	-3.93
Cc1ccc2nc(-c3ccc4c(c3)OCCO4)cn2c1	15.7
O=C(O)C(=O)O.c1ccc(COc2ccc(OCCCCN3CCCCC3)cc2)cc1	-46.8
CCC(=O)N1CCN(c2ccccc2NC(=O)Cc2ccc(Cl)cc2)CC1	-41.5
CCOC(=O)CSc1nnc(COc2cccc(C)c2)o1	10.6
